Compound activity (PubChem)
ST2 IL33 inh – inhibitors of human ST2 (IL1RL1) binding to IL-33, primary screen, biochemical, AlphaLISA; inhibition, % for hits at 17 µM; AlphaLISA ST2-Fc/biotin-IL-33 interaction, 1 h; hit rate 2.3% among 78,000; in the data active means inhibition above about 30%
Target sequence (Q01638 whole entry, looked up): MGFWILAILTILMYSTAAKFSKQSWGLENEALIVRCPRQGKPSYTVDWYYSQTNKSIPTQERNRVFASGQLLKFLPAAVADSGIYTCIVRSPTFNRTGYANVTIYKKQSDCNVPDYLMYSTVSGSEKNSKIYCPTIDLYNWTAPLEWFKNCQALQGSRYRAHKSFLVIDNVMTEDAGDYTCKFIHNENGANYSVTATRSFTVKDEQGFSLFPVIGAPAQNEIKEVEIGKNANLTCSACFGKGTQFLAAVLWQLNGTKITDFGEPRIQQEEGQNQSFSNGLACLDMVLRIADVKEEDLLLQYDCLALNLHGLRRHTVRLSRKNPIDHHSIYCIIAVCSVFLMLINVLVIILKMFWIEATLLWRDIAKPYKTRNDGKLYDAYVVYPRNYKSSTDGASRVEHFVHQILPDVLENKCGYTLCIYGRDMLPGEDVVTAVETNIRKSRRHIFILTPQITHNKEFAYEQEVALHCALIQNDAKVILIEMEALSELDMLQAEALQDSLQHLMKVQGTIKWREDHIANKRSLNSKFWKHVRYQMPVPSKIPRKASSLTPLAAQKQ
* hit, by the source's call; i = inactive; ! = not active in a repeat. Only a selection was taken, and hits are over-represented in it overall.

SMILES	ST2 IL33 inh
Cc1ccc(C(=O)N2CCN(c3ccc(F)cc3)CC2)cc1	i
CN(C)c1ccc(NC(=O)c2ccc(Cl)cc2)cc1	i
CCCOC(=O)c1ccc(NS(=O)(=O)c2cccc3nsnc23)cc1	i
CC1C(=O)C(C)C(c2ccc(N(C)C)cc2)NC1c1ccc(N(C)C)cc1 (configuration not stated)	36%*!
C(=C\Sc1ccccn1)/Sc1ccccn1	i
CCc1ccc(N=Cc2cccc([N+](=O)[O-])c2O)cc1	i
NNc1nnc2c(n1)[nH]c1ccccc12	31%*
O=C1/C(=C/c2ccccc2[N+](=O)[O-])Sc2ccccc21	31%*
Cc1cc(Br)ccc1OCC(=O)Nc1ccncc1	i
O=C1NC(c2cccc(Br)c2)Nc2ccccc21 (configuration not stated)	i
O=C(Nc1ccccc1)c1ccc(S(=O)(=O)N2CCCCC2)cc1	i
CC(C)Cn1nc(-c2ccccc2)c2ccccc2c1=O	i
COc1ccc(NS(=O)(=O)c2ccc(NC(=O)Nc3ccc(Cl)cc3)cc2)cc1	i
CC(C)C(C(=O)Nc1ccc([N+](=O)[O-])cc1)N1C(=O)c2ccccc2C1=O (configuration not stated)	i
C[C@@H]1O[C@@H](OC[C@H]2O[C@@H](Oc3c(-c4ccc(O)cc4)oc4cc(O)cc(O)c4c3=O)C(O)[C@@H](O)C2O)[C@H](O)[C@H](O[C@@H]2O[C@H](CO)[C@@H](O)[C@H](O)[C@H]2O)[C@H]1O (some centres not stated)	i
C=C(C)CSc1nc(C)c(CC(=O)O)c(=O)[nH]1	i
COc1cc([N+](=O)[O-])ccc1NC(=O)COc1cc(C)ccc1C	i
CCC(C)NC(=O)CSc1nc2nc(C)c(Cc3cccc(Cl)c3)c(C)n2n1 (configuration not stated)	i
Cc1ccccc1NCC(=O)c1ccc([N+](=O)[O-])cc1	48%*
Cc1nn(CCCC(=O)Nc2cc(Cl)ccc2O)c(C)c1[N+](=O)[O-]	i
C#CCOc1c(Br)cc(C=O)cc1OCC	i
CC(=O)N1c2ccc(N=Cc3cc(Br)cc(Br)c3O)cc2CC1C (configuration not stated)	i
Cc1ccccc1C1=N/C(=C\c2cccc([N+](=O)[O-])c2)C(=O)O1	i
COCCNC(=O)c1ccc(/C=C2\Sc3ccccc3N(Cc3ccc(F)cc3)C2=O)cc1	i
O=C1c2ccc(Oc3ccc4c(c3)C(=O)N(c3nccs3)C4=O)cc2C(=O)N1c1nccs1	i
SMILES	ST2 IL33 inh
Cc1ccc(OCC(O)CNC(C)(C)C)cc1C (configuration not stated)	i
CN(C)c1ccc(/C=c2\sc3nncn3c2=O)cc1	i
Cc1ccccc1CN1CCC(CN(CC2CCCO2)C2CCSCC2)CC1 (configuration not stated)	i
Cc1noc([C@@H]2C[C@H](NC(=O)c3ccc(F)cc3)CN2C)n1	40%*
Cc1cccc(NC(c2ccc(F)cc2)c2ccc3cccnc3c2O)n1 (configuration not stated)	30%*
C=CCc1cc(OC)ccc1OCCN1CCN(C)CC1	i
COc1ccc(Cl)cc1C(=O)Nc1c2c(nn1C(C)(C)C)CSC2	i
O=C(NC1C=CS(=O)(=O)C1)c1ccc2[nH]c3c(c2c1)CCCC3 (configuration not stated)	i
CCn1c(C2CCNCC2)nn(Cc2ccc(C(F)(F)F)nc2)c1=O	i
CCN(Cc1ccccc1)Cc1ccc(N(C)C)cc1	36%*
O=c1/c(=C/c2cccnc2)sc2n1CN(c1cccc(C(F)(F)F)c1)CN=2	i
Cc1ccc(C2Nc3ccccc3NC3=C2C(=O)CCC3)cc1 (configuration not stated)	i
COc1ccc(N2CC(NC(=O)c3ccco3)CC2=O)cc1 (configuration not stated)	i
CC1=CC(C)C(COC(=O)CN2CCCC2)C(C)C1 (configuration not stated)	i
COc1cccc(C(=O)Nc2cccc(OCc3cc(=O)n4ccc(C)cc4n3)c2)c1	i
COc1ccc(S(=O)(=O)Nc2ccc(O)c(C)c2C)cc1	i
COc1ccc(-n2nc3c(c2NC(=O)c2ccc(S(=O)(=O)N(C)C)cc2)CS(=O)C3)cc1 (configuration not stated)	i
CCOc1ccccc1N1C(=O)CC(Nc2ccc(N3CCOCC3)cc2)C1=O (configuration not stated)	51%*
O=C(Nc1nccs1)C(Cc1ccccc1)N1C(=O)c2ccccc2C1=O (configuration not stated)	i
COc1ccc(C2C(C#N)=C(N)Oc3n[nH]c(C)c32)cc1OCc1ccccc1 (configuration not stated)	i
COc1ccc(C2CC(=O)C=C(Nc3ccccc3)C2)cc1 (configuration not stated)	i
O=C(CN1C(=O)S/C(=C\c2ccccc2OCc2cccc(F)c2)C1=O)N1CCOCC1	30%*
O=C(Cc1ccc(O)c(Cl)c1)N1CCOC(Cc2cccc(F)c2)C1 (configuration not stated)	i
COc1ccc(OCCn2c(=N)n(CC(C)C)c3ccccc32)cc1	i
Cc1ccc(C(N)=NC(=NS(=O)(=O)c2ccccc2)c2ccccc2)cc1	i
SMILES	ST2 IL33 inh
CC(=O)N(CN1C(=O)c2cc(Cl)c(Cl)cc2C1=O)c1ccc(C)cc1	i
c1ccc(C2(CNc3ccccn3)CCCC2)cc1	i
CC(C)(C)c1[nH]nc2c1C(c1ccccc1Cl)C(C#N)=C(N)O2 (configuration not stated)	i
COc1cccc(N2C(=O)Nc3ccccc3C2(O)C(=O)NCc2ccco2)c1 (configuration not stated)	i
Cc1cc2nc(Cc3ccccc3Cl)c(=O)[nH]c2cc1C	i
CC1=[N+]([O-])C(C)(C)CC(C)c2ccccc21 (configuration not stated)	i
CCn1c(C2CCN(CCC(C)c3ccc(C)o3)CC2)n[nH]c1=O (configuration not stated)	i
Cc1cccc(N(CC(=O)Nc2ccc(F)cc2)S(=O)(=O)c2ccccc2)c1C	38%*
Cc1ccc(N2C(=O)CSC2c2ccccc2Cl)cc1 (configuration not stated)	32%*
N#Cc1ccccc1Cn1cc(C=C2C(=O)NC(=O)NC2=O)c2ccccc21	i
Cc1ccccc1-c1nc(COc2ccc(C(N)=O)cc2)c(C)o1	i
CCN(CC)CCCNC(=O)CN1C(=O)/C(=C\c2ccc(Cl)cc2)Sc2ccccc21	i
COc1cc(OC2OC(COC3OCC(O)(CO)C3O)C(O)C(O)C2O)c2c(-c3ccc(O)c(O)c3)cc(=O)oc2c1 (configuration not stated)	33%*
COc1ccc(CCn2cnc3sc4c(c3c2=N)CCCC4)cc1OC	i
COC(=O)[C@@H]1C[C@@H](NC(=O)c2cccc(-c3noc(C)n3)c2)CN1C	i
Cc1cc(C)c2nc(NC(=O)c3ccncc3)sc2c1	i
CCN1/C(=C2/N=C(c3ccccc3)OC2=O)C=Cc2ccccc21	56%*
NS(=O)(=O)c1ccc(NC(=O)CCCOc2ccc(Cl)cc2Cl)cc1	i
COc1ccc(Nc2cc(C)nc(Nc3ccc(NC(=O)c4ccc(F)cc4)cc3)n2)cc1	i
COc1ccccc1CN(Cc1ccc2c(C)cc(=O)oc2c1)C1CC1	i
O=C(Nc1cccc(C(F)(F)F)c1)N[C@H]1CO[C@H]2[C@@H]1OC[C@H]2OC(=O)Nc1ccc(Oc2ccccc2)cc1	31%*
N#C/C(=C\c1ccc([N+](=O)[O-])cc1)c1nc(-c2ccc3c(c2)OCO3)cs1	i
Cc1ccc(-c2nccs2)c(-n2cccn2)c1	i
